Source: PubChem BioAssay (National Center for Advancing Translational Sciences (NCATS))
This is a sample that favours compounds with a hit; in the whole collection about 18% have one here.
IL1B secr inh – inflammasome signaling inhibition, IL-1 beta readout. THP-1 LPS/ATP IL-1B secretion, AlphaLISA, 16 h; hits give low values. activity change, % at 57.5 µM. 4.7% of 360,000 active. AID 743279; in the data active means activity change below about -50%; inconclusive means mostly about -30% to -49%
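Secreted IL-1B measured by AlphaLISA bead assay after 16 h compound exposure of THP-1 cells; compounds (final up to 57.5 uM) added 1 h before LPS (250 ng/mL) and ATP (1.25 mM) stimulation; lower signal means less secretion.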
TDP1 block – TDP1 (human) enzyme inhibition | recombinant TDP1, AlphaScreen DNA substrate cleavage | Potency, µM (doses to about 130 µM), actives largely listed as inhibitors | 0.28% of 350,000 active | AID 485290; further: nearly all actives have a fitted effect of over 40% in size
Target sequence (Q9NUW8 whole entry, looked up): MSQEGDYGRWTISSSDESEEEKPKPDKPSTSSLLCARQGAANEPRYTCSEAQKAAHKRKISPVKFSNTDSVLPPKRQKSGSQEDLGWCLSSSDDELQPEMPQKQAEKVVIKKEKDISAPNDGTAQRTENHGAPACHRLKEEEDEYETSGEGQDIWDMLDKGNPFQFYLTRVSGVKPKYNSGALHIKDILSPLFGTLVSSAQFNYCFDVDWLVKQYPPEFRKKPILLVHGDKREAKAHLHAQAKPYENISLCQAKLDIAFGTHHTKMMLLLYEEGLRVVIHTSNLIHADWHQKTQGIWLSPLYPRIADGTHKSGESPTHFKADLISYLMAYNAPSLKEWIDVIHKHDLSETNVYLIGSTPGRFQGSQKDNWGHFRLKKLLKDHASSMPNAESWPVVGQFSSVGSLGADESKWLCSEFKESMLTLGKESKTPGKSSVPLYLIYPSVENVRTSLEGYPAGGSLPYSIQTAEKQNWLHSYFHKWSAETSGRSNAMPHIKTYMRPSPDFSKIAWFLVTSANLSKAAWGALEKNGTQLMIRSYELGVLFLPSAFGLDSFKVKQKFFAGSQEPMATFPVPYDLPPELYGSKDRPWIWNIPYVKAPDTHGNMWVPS
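Tdp1 1 nM final; 15 min RT w/ cpd; substrate 15 nM, 5 min; beads 10 ug/ml, 10 min; AlphaScreen read. Neg ctrl: no enzyme.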
Six1-Eya2 blk – blocks human Six1 binding to Eya2. Q15475+O00167. AlphaScreen GST-Six1/His-Eya2 binding, biochemical; hits give low values. activity change, % (test concentration not listed). 0.56% of 360,000 active; in the data active means activity change below about -65%; inconclusive means mostly about -30% to -63%
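Homogeneous AlphaScreen proximity assay pairing GST-Six1 with His-tagged Eya2 (added as 5X mix: 250 nM and 500 nM) in 50 mM Tris pH 8.0, 300 mM NaCl, 1 mM TCEP. Glutathione donor and nickel acceptor beads; 1 h, 37 °C, dark.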
CtBP-E1A inh – inhibitors of CtBP/E1A interaction. 0.49% of 340,000 active. activity change, % (test concentration not listed). AlphaScreen GST-E1A/His-CtBP binding, 1536-well; hits give low values; in the data active means activity change below about -65%; inconclusive means mostly about -30% to -63%
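In 5 uL wells, 23 nL compound meets equimolar GST-E1A and His-CtBP (5X stock 125 nM each) for 2 h, 37 °C. Beads (5X, 50 ug/mL) then 1 h, 37 °C, dark.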
DT40 TDP1 CPT – growth inhibition of DT40 Tdp1-/-;hTDP1 cells with camptothecin (screen for TDP1 inhibitors); chicken DT40 Tdp1-/-;hTDP1 cells + 20 nM CPT, ATP luminescence, 48 h; Potency, µM (titrated, usually from 46.2 µM), hits mostly inhibitors; 12% of 420,000 active; AID 686979; further: nearly all actives have a fitted effect of over 55% in size
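Cell growth measured by CellTiter-Glo luminescence after a minimum 48 h, 37 C compound exposure with 20 nM CPT in Tdp1-knockout DT40 cells stably expressing hTDP1, seeded 400/well; qHTS titration format.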
DT40 TDP1 no CPT – qHTS for Inhibitors of human tyrosyl-DNA phosphodiesterase 1 (TDP1): qHTS in cells in absence of CPT; DT40 Tdp1-/- hTDP1 cells, no CPT, ATP luminescence, 48 h; Potency, µM (top dose mostly 46.2 µM), usual class: inhibitors; 15% of 420,000 active; further: nearly all actives have a fitted effect of over 55% in size
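Growth kinetics read by CellTiter-Glo luminescence after ≥48 hr at 37 °C. Cells: DT40 Tdp1-/- stably carrying human TDP1, 400 per well, compound exposure in the absence of CPT (DMSO vehicle).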
Numbers stand for hits; [ ] = dose if it differs, or a comment. Unless noted, the call rests on the fitted dose curve; in most records, active means well fitted curve in the direction sought with a large enough effect; inconclusive means small, poorly fitted or top-dose-only effect, or another doubt; inactive means no such curve, though single readings can be large; an effect the other way counts as inactive or inconclusive.

CCN1CCN(C(=O)CN(c2cccc(Br)c2)S(=O)(=O)c2ccccc2)CC1 was read as IL1B secr inh inactive, TDP1 block inactive, Six1-Eya2 blk inactive, CtBP-E1A inh inactive, DT40 TDP1 CPT inactive and DT40 TDP1 no CPT inactive.
Screening Cc1cc(S(=O)(=O)N(Cc2ccc(C(C)C)cc2)CC2CCCO2)ccc1-n1cnnn1 (configuration not stated) returned IL1B secr inh -79.1, TDP1 block inactive, Six1-Eya2 blk inactive, CtBP-E1A inh inactive, DT40 TDP1 CPT inconclusive and DT40 TDP1 no CPT inactive.
Screening O=C(CSCc1ccc(F)cc1)N1CCN(c2ccccc2F)CC1 returned TDP1 block inactive, DT40 TDP1 CPT 20.6µM and DT40 TDP1 no CPT 25.9µM.
For O=C(NC1CCN(Cc2ccccc2)CC1)c1cn(-c2ccccc2)nc1-c1cccnc1 the results were IL1B secr inh -90.6, TDP1 block inactive[0.505 µM], Six1-Eya2 blk inactive, CtBP-E1A inh inactive, DT40 TDP1 CPT inactive and DT40 TDP1 no CPT inactive.
`NC(=O)c1cc(Cc2ccccc2)sc1NC(=O)c1ccco1` gave IL1B secr inh -56, TDP1 block inactive, Six1-Eya2 blk inactive, CtBP-E1A inh inconclusive, DT40 TDP1 CPT inconclusive and DT40 TDP1 no CPT 12µM.
COc1ccc(NC(=O)COc2coc(CN3CCN(c4ccccc4)CC3)cc2=O)cc1 was read as IL1B secr inh inactive, TDP1 block inactive, Six1-Eya2 blk inactive, CtBP-E1A inh inactive, DT40 TDP1 CPT 21µM and DT40 TDP1 no CPT inconclusive.
Screening COc1cc(C(=O)NNC(=O)/C=C/c2ccccc2)cc(OC)c1OC returned IL1B secr inh -74, TDP1 block inactive, Six1-Eya2 blk inactive, CtBP-E1A inh inactive, DT40 TDP1 CPT inactive and DT40 TDP1 no CPT inactive.
Screening CCS(=O)(=O)N1CCN=C1SCc1ccccc1 returned IL1B secr inh inactive, TDP1 block inactive, Six1-Eya2 blk inactive, DT40 TDP1 CPT inactive and DT40 TDP1 no CPT inactive.
CC1CCN(CCCNC(=O)c2ccc3c(=O)n(Cc4ccc(Cl)cc4)c(=S)[nH]c3c2)CC1 was read as TDP1 block inactive, Six1-Eya2 blk inactive, CtBP-E1A inh inactive, DT40 TDP1 CPT inconclusive and DT40 TDP1 no CPT inconclusive.
For O=C(CSc1nc(-c2ccc(Cl)cc2)cs1)Nc1cccc([N+](=O)[O-])c1 the results were IL1B secr inh inactive, TDP1 block inactive, Six1-Eya2 blk inactive, DT40 TDP1 CPT inconclusive and DT40 TDP1 no CPT 16.4µM.
`COc1ccc(OCC(=O)Nc2ccccc2-c2ccccc2)cc1` gave IL1B secr inh inactive, TDP1 block inactive, Six1-Eya2 blk inactive, CtBP-E1A inh inactive, DT40 TDP1 CPT inconclusive and DT40 TDP1 no CPT inconclusive.
Screening Cc1ccc(S(=O)(=O)Nc2ccc(Cl)cc2O)cc1 returned IL1B secr inh inactive, Six1-Eya2 blk inactive, CtBP-E1A inh inactive, DT40 TDP1 CPT inconclusive and DT40 TDP1 no CPT inconclusive.
`COc1ccccc1NC(=O)c1nnn(CC(=O)Nc2cccc(SC)c2)c1N` gave IL1B secr inh inactive, TDP1 block inactive, Six1-Eya2 blk inactive, CtBP-E1A inh inactive, DT40 TDP1 CPT inactive and DT40 TDP1 no CPT inactive.
O=C(CSc1nnc(CNC(=O)c2ccco2)o1)Nc1ccc(OC(F)(F)F)cc1 was read as IL1B secr inh inactive, TDP1 block inactive, Six1-Eya2 blk inactive, DT40 TDP1 CPT inactive and DT40 TDP1 no CPT inactive.
O=C(Nc1ccc([N+](=O)[O-])cc1)c1ccc(Cn2cc([N+](=O)[O-])cn2)cc1 was read as IL1B secr inh inactive, TDP1 block inactive, Six1-Eya2 blk inactive, DT40 TDP1 CPT 18µM and DT40 TDP1 no CPT 13µM.
For Cc1ccc(CN2CCN(CCC(C)C)C(CCO)C2)s1 (configuration not stated) the results were IL1B secr inh inactive, TDP1 block inactive, Six1-Eya2 blk inactive, CtBP-E1A inh inactive, DT40 TDP1 CPT inactive and DT40 TDP1 no CPT inactive.
`CCC(C)N1C(=O)/C(=C/c2c(NCCCOC(C)C)nc3c(C)cccn3c2=O)SC1=S` (configuration not stated) gave IL1B secr inh inactive, TDP1 block inactive, Six1-Eya2 blk inactive, CtBP-E1A inh inactive, DT40 TDP1 CPT inconclusive and DT40 TDP1 no CPT 9.2µM.
CN(C)C(=O)CCc1ccc2c3c([nH]c2c1)[C@]1(CCC2CCCC2)[C@@H](C(=O)N2CCOCC2)C[C@H](CC(=O)NCC24CC5CC(CC(C5)C2)C4)C(=O)N1CC3 was read as IL1B secr inh inactive, TDP1 block inactive, Six1-Eya2 blk inactive, CtBP-E1A inh inactive, DT40 TDP1 CPT inconclusive and DT40 TDP1 no CPT 23µM.
`COc1cc(OC)c(NC(=O)c2cc(C(C)=O)n3ccccc23)cc1Cl` gave TDP1 block inactive, DT40 TDP1 CPT 7.3µM and DT40 TDP1 no CPT inconclusive.
`CN(C(=O)c1cccc(Nc2ccc(-c3ccc4c(c3)OCCO4)nn2)c1)C1CCCCC1` gave IL1B secr inh inactive, TDP1 block inactive, Six1-Eya2 blk inactive, CtBP-E1A inh inactive, DT40 TDP1 CPT 23.1µM and DT40 TDP1 no CPT 23.1µM.
CC(=O)c1c(C)[nH]c2ccc(OCC(O)CNCCc3ccccc3)cc12 (configuration not stated) was read as DT40 TDP1 CPT inconclusive and DT40 TDP1 no CPT 15.8µM.
For S=C(Nc1ccc(Cl)c(Cl)c1)NC1CCCCC1 the results were IL1B secr inh -95, TDP1 block inactive, Six1-Eya2 blk inactive, CtBP-E1A inh inactive, DT40 TDP1 CPT inconclusive and DT40 TDP1 no CPT 18µM.
O=C1CCCc2c1cc(C(=O)Nc1ccc(Cl)cn1)c(=O)n2-c1ccccc1 was read as IL1B secr inh inactive, TDP1 block inactive, Six1-Eya2 blk inactive, CtBP-E1A inh inactive, DT40 TDP1 CPT inactive and DT40 TDP1 no CPT inactive.
O=C1C[C@H]2C=CCc3cccc(c32)CN1Cc1ccc(Cl)cc1 was read as DT40 TDP1 CPT inconclusive and DT40 TDP1 no CPT 13µM.
`O=C(NC1CC1)c1cccc(S(=O)(=O)N2CCOCC2)c1` gave IL1B secr inh inactive, TDP1 block inactive, Six1-Eya2 blk inactive, DT40 TDP1 CPT inactive and DT40 TDP1 no CPT inconclusive.
CCc1ccc(-c2nn(Cc3ccccc3)cc2C(=O)NCC2CCCO2)cc1 (configuration not stated) was read as IL1B secr inh inactive, TDP1 block inactive, Six1-Eya2 blk inactive, CtBP-E1A inh inactive, DT40 TDP1 CPT inconclusive and DT40 TDP1 no CPT inactive.
Screening CCCCNC(=O)c1onc(CSc2ccc(C(C)C)cc2)c1C(=O)O returned IL1B secr inh inactive, TDP1 block inactive, Six1-Eya2 blk inactive, CtBP-E1A inh inactive, DT40 TDP1 CPT inactive and DT40 TDP1 no CPT inactive.
For CC(C)C[C@H]1CN([C@@H](Cc2ccc(O)cc2)CN2CCC[C@@H]2CN2C(=O)C(=O)NC[C@@H]2Cc2ccccc2)C(=O)C(=O)N1CC1CCCCC1 the results were IL1B secr inh inconclusive, Six1-Eya2 blk inactive, CtBP-E1A inh inactive, DT40 TDP1 CPT inconclusive and DT40 TDP1 no CPT inconclusive.
For Cc1ccc([C@H]2C[C@@H](O)[C@H](n3cc(C4CC4)nn3)CN2CC2CCCCC2)cc1 the results were IL1B secr inh inactive, Six1-Eya2 blk inactive, CtBP-E1A inh inactive, DT40 TDP1 CPT inconclusive and DT40 TDP1 no CPT 18µM.
COC(=O)CCCNc1ncccc1[N+](=O)[O-] was read as IL1B secr inh inactive, TDP1 block inactive, Six1-Eya2 blk inactive, CtBP-E1A inh inactive, DT40 TDP1 CPT inactive and DT40 TDP1 no CPT inactive.
Cc1ccc(Cc2c(-c3cccc(Cl)c3)nc3ccc(Br)cn23)cc1 was read as IL1B secr inh inactive, Six1-Eya2 blk inactive, CtBP-E1A inh inactive, DT40 TDP1 CPT inactive and DT40 TDP1 no CPT inconclusive.
